Measurements reported in PubChem BioAssay (NCI).
Values joined by “and” are separate entries in the source; they are usually repeats but may differ in a detail not shown here. Identical values can stand only once. The panel holds about 83,000 compounds, 20% with a hit somewhere; the sample as a whole holds those more often.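 Step 1: grow cells in 96-well plates. Step 2: add test compound at a single concentration. Step 3: incubate 48 h. Step 4: record percent growth.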 Unmarked numbers belong to inactive results. Active and inactive are the calls of the source. Rule for the calls: active = growth percent below 10; inactive = the rest.

How the values were obtained:
Experiment in all cases: NCI-60 one-dose screen, 48 h (100 = growth as untreated, 0 = no growth, -100 = all killed)
Details in all cases: 10 µM unless noted
[1] = tested on: NCI-H23 lung
[2] = tested on: NCI-H226 lung
[3] = tested on: NCI-H322M lung
[4] = tested on: HOP-62 NSCLC
[5] = tested on: NCI-H460 lung
[6] = tested on: HOP-92 NSCLC
[7] = tested on: NCI-H522 lung
[8] = tested on: A549/ATCC NSCLC
[9] = tested on: 786-0 renal
[10] = tested on: COLO 205 colon
[11] = tested on: DU-145 prostate
[12] = tested on: K-562 leukemia
[13] = tested on: MALME-3M melanoma
[14] = tested on: MDA-MB-231 breast
[15] = tested on: RXF 393 renal
[16] = tested on: SF-268 CNS
[17] = tested on: SF-295 CNS
[18] = tested on: SF-539 CNS
[19] = tested on: UACC-257 melanoma
[20] = tested on: M14 melanoma

Compound | growth [1] | growth [2] | growth [3] | growth [4] | growth [5] | growth [6] | growth [7] | growth [8] | growth [9] | growth [10] | growth [11] | growth [12] | growth [13] | growth [14] | growth [15] | growth [16] | growth [17] | growth [18] | growth [19] | growth [20]
Oc1c(Br)c(Br)c(O)c(Br)c1Br | 92.5% | 113% | 105% | 146% | 120% | 142% | -88% (active) | 118% | 111% | -34.4% (active) | 112% | 7.81% (active) | 56.5% | 116% | 12.5% | 108% | 107% | 119% | 117% | 110%
Cc1ccnc2c1ccc1c(C)ccnc12 | 21.7% | 17.4% | 19% | 6.08% (active) | 5.29% (active) | 44.7% | 11.8% | 8.87% (active) | 6.29% (active) | 4.27% (active) | 27.4% | 12% | 19.1% | 31.9% | 26.2% | 22.8% | 18.3% | -3.71% (active) | 2.29% (active) | -11.5% (active)
COc1ccc2nc3cc(Cl)ccc3c(NCCNc3c4ccc(Cl)cc4nc4ccc(OC)cc34)c2c1 | -73% (active) | -54.7% (active) | -86.6% (active) | -80.4% (active) | -68.7% (active) | -72.7% (active) | -90.7% (active) | -74.5% (active) | -88% (active) | -74.9% (active) | -95.4% (active) | -52.7% (active) | -77.4% (active) | -78.9% (active) | -93% (active) | -82.6% (active) | -93.2% (active) | -85.5% (active) | -89.6% (active) | -74.2% (active)
N#CC1C(=O)SC2c3ccccc3C(=O)c3ccccc3C12 (stereo not given) | 104% | 94.8% | 98.8% | 96.1% | 96.9% | 71.8% | 94.9% | 84.9% | 96.8% | 107% | 107% | 94.9% | 101% | 98% | 101% | 101% | 113% | 114% | 101% | 109%
O=C1c2cccnc2-c2nccc3c2c1nc1cc(Br)ccc13 | -78.4% (active) and -66.2% (active) | -43.8% (active) and -48.5% (active) | -99.2% (active) and -89.2% (active) | -68.6% (active) and -85.7% (active) | -52.9% (active) and -78.6% (active) | -17.1% (active) and -72.6% (active) | -60.8% (active) and -66% (active) | -65.9% (active) and -81% (active) | -86.6% (active) and -85.6% (active) | -85.6% (active) and -85% (active) | -88.9% (active) and -99.9% (active) | -87.4% (active) and -25.6% (active) | 8.18% (active) | -9.52% (active) and -58% (active) | -51.7% (active) and -90.9% (active) | -1.91% (active) and -63.6% (active) | 0% (active) and -84.3% (active) | -87.2% (active) and -90.5% (active) | -78.4% (active) and -83.7% (active) | -77.1% (active)
CCCCCCCCCCCCCCCC[N+](C)(CCO)Cc1cnc[nH]1 (stereo not given) | -3.12% (active) | -4.89% (active) | 20.3% | -64.2% (active) | -93.3% (active) | -55.8% (active) | -72.2% (active) | -36.1% (active) | -40.1% (active) | -100% (active) | -32% (active) | -61.6% (active) | -3.54% (active) | -54.9% (active) | -44.7% (active) | -66.1% (active) | -31.7% (active) | -54.3% (active) | -34.5% (active) | -41.9% (active)
CCOC(=O)/C(=C\c1ccc(-c2ccccc2)cc1)C(C)=O | 100% | 101% | 97.3% | 110% | 103% | 101% | 87.6% | 111% | 105% | 104% | 99.3% | 101% | 87.1% | 112% | 95.6% | 91% | 102% | 98% | 120% | 94.7%
CCOC(=O)c1c(C)[nH]c(CO)c1C | 99.1% | 114% | 94.9% | 93.9% | 110% | 101% | 84.3% | 90.7% | 106% | 104% | 101% | 101% | 91.1% | 104% | 134% | 96.7% | 95.1% | 104% | 94.2% | 95.5%
CC(C)(C)CC(C)(C)c1ccc(OCCSC(=N)N)cc1 | 60.7% | 71.8% | 71.6% | 98.4% | 35% | 17.7% | 48.3% | 77.2% | 28.2% | -76.9% (active) | 72.4% | 0.322% (active) | -0.257% (active) | -7.07% (active) | 60.8% | 55% | -34.7% (active) | -6.57% (active) | 76.7% | -48.5% (active)
COc1cc(/C=C(/C)C[N+](=O)[O-])ccc1O | 98.3% | 104% | 92.5% | 103% | 106% | 98.4% | 72% | 85.9% | 99.5% | 86.8% | 101% | 69.7% | -12.2% (active) | 89.8% | 91.2% | 101% | 99.3% | 105% | 33.5% | 83.2%
CCCCCCCCCCCCCCNCc1ccccc1 | 75.7% | 60.1% | 106% | 94.1% | 77.4% | 48.8% | 75.8% | 108% | 67.8% | -40.9% (active) | 81% | 23.8% | 92.6% | 54.4% | 82.3% | 94.7% | 97.7% | 83.2% | 99.4% | 81.8%
CCN1/C(=C\c2cc[n+](CC)c3ccccc23)C=Cc2ccccc21 | 12.7% | 19.6% | 25.4% | 18.7% | -32.8% (active) | -21.9% (active) | 12.4% | 18.9% | 25% | -35.2% (active) | 22.9% | 16.4% | 1.55% (active) | 3.42% (active) | 16.4% | 26.3% | 0.16% (active) | 7.56% (active) | -1.1% (active) | 10.5%
CNc1ccc2c(c1)c1ccccc1n2C | 85.2% | 101% | 98.4% | 100% | 108% | 99.5% | 92.4% | 105% | 105% | 111% | 102% | 105% | 106% | 98.5% | 113% | 95.1% | 98.7% | 98.1% | 107% | 116%
C=C(Cl)C(=NC(C)(C)C)Nc1ccccc1C | 98.8% | 102% | 109% | 92.4% | 106% | 84.9% | 67.7% | 111% | 97.9% | 55.2% | 87.1% | 19.8% | 83.9% | 91.3% | 103% | 101% | 99.3% | 99.3% | 100% | 85.1%
